High-throughput results (PubChem)
TIM10 inh – growth inhibitors of isogenic TIM10 control yeast, primary screen, counter-screen for tim10-1 yeast inhibitor project, luminescence, uHTS | S. cerevisiae TIM10 strain growth, BacTiter-Glo luminescence, 24 h | inhibition, % at 10 µM | 330,000 tested, 1.4% active | AID 463195, 2010;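 active means inhibition of 40% or more at the single tested concentration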;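 further: wild-type TIM10 isogenic control strain grown at permissive 25 °C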
tim23-1 inh – growth inhibitors of tim23-1 mutant yeast, primary screen, luminescence, uHTS; S. cerevisiae tim23-1 growth, BacTiter-Glo luminescence, 24 h; inhibition, % at 20 µM; 330,000 tested, 1.3% active;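 active means growth inhibition of the mutant yeast at or above 50%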;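 further: temperature-sensitive mutant grown at 25 °C; plate controls were DMSO-treated mutant yeast for no effect and medium wells lacking yeast for full effect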
NALP3 yeast inh – NALP3 inflammasome inhibitors in reconstituted yeast, primary screen, luminescence, uHTS. 330,000 tested, 0.39% active. inhibition, % at 10 µM. AID 2825, 2010. Yeast reconstituted NLRP3/ASC/caspase-1, beta-gal luminescence, 24 h;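 active means inhibition of 50% or more; inactive means inhibition below 50%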;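 further: plate controls were induced DMSO wells for no effect and uninduced yeast grown without galactose for full effect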
V-ATPase pH – regulators of yeast V-ATPase proton pumping, primary screen, pHLuorin cytosolic pH fluorescence; S. cerevisiae; response, % at 10 µM; 350,000 tested, 0.37% active; AID 504577, 2011; in the data active means response mostly above about 7.3%, no sharp cut-off; inactive means mostly below about 5.4%; further: actives read high
NALP1 yeast inh – NALP1 inflammasome inhibitors in reconstituted yeast, colorimetric, S. cerevisiae, triplicate retest. inhibition, % at 10 µM. S. cerevisiae NALP1/ASC/caspase-1 growth, X-gal OD620, 72 h. 280,000 tested, 0.61% active; in the data active means inhibition mostly above about 24%, no sharp cut-off; inactive means mostly below about 32%
tim10-1 inh – growth inhibitors of tim10-1 mutant yeast, primary screen, luminescence, uHTS; S. cerevisiae tim10-1 ts strain growth, BacTiter-Glo, 24 h; inhibition, % at 20 µM; 330,000 tested, 2.2% active; AID 463190, 2010;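 active means inhibition of at least 40%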;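 further: mutant grown at 25 °C; 0% = DMSO wells with yeast and 100% = wells holding no yeast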
TIM10 conf – growth inhibitors of wild-type TIM10 yeast, confirmation, counter-screen for tim10-1 synthetic lethality project, single concentration, luminescence, S. cerevisiae; 4,600 tested, 63% active; inhibition, % at 10 µM; shares compounds with TIM10 inh; S. cerevisiae tim10 strain growth, BacTiter-Glo luminescence, 24 h;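 active means inhibition of yeast growth at or above a set limit in either of two replicates at 10 µM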;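 further: this counterscreen used the strain with wild-type TIM10; 0% = yeast with DMSO and 100% = medium wells lacking yeast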
Numbers without * were called inactive; / = not tested or not shown. Sampled rows, rich in hits. Any-hit rate of the full collection: about 4.2%.

SMILES	TIM10 inh	tim23-1 inh	NALP3 yeast inh	V-ATPase pH	NALP1 yeast inh	tim10-1 inh	TIM10 conf
CC1=CC(C)(C)N(C(=O)c2ccccc2)c2ccc(C)cc21	46.1*	-6.4	2.4	0.7	4.5	26.3	-9.3
COc1ccc(C(=O)Oc2cc3c4c(c2)C(C)=CC(C)(C)N4C(=O)C3=O)cc1OC	46.3*	45.4	11.7	1.0	11.6	37.8	48.2*
O=C(/C=C/c1ccccc1)Nc1ccc(C(=O)N2CCCCC2)cc1	47.9*	17.0	17.8	-1.6	-1.7	34.1	26.1
O=C(c1ccc([N+](=O)[O-])o1)N1CCN(Cc2ccccc2)CC1	43.1*	39.9	17.5	0.5	17.2	33.2	37.6*
O=C1CC(c2ccccc2)=Nc2ccccc2N1Cc1ccccc1	40.3*	18.7	-38.7	-2.2	-13.7	31.0	22.8
C/C(=N\NC(=S)Nc1ccc(F)cc1)c1ccc2c(c1)OCCO2	44.0*	38.0	22.0	-0.3	4.2	34.9	50.6*
Cc1cc(/C=C2\SC(=S)N(C)C2=O)c(C)n1-c1ccc(O)cc1	74.2*	28.3	12.5	0.7	-12.6	33.6	91.1*
CC1CN(C(=O)CN2C(=O)NC3(CCCCCCC3)C2=O)CC(C)O1 (stereo not drawn)	-18.4	13.3	9.4	-2.5	-13.0	10.2	/
CNc1nc2ccccc2n1/N=C/c1cccc(OC)c1OC	47.7*	49.9	1.0	-1.1	6.8	29.7	29.1
COc1cc(/C=C/C(=O)c2c(O)cc(C)oc2=O)cc(OC)c1O	20.8	27.5	7.1	-6.3	-9.5	31.4	/
O=C(NC1CC1)C1CCN(C2CCN(C(=O)c3ccc4cccc(F)c4n3)CC2)CC1	-3.5	-6.9	6.6	-2.7	-6.9	-16.3	/
O=C(Oc1ccc2c(=O)c(Oc3ccc4ccccc4c3)coc2c1)c1cccnc1	20.2	16.9	18.1	-3.5	18.9	11.3	/
Oc1ccc(-c2nc3ccccc3nc2-c2ccccc2)cc1	21.1	44.3	28.7	4.4	-5.1	-3.3	/
COc1ccc(/C=C/C(=O)Nc2ccc(NC(C)=O)cc2)cc1S(=O)(=O)N1CCOCC1	96.3*	3.5	9.0	0.8	/	10.1	-18.1
Cc1cnc(C(=O)OC(C(=O)Nc2cc(C(F)(F)F)ccc2Cl)c2ccccc2)cn1 (stereo not drawn)	97.6*	28.6	10.0	8.8	7.6	28.0	18.9
CC(C)CC(=O)NC(=S)Nc1cccc(NC(=O)c2ccccc2Cl)c1	44.7*	34.3	-7.7	0.6	9.0	21.8	34.2*
Cc1ccc2nc(N(CCCN(C)C)C(=O)c3ccc(S(=O)(=O)N4CCc5ccccc5C4)cc3)sc2c1	44.9*	36.3	24.3	0.7	7.9	38.0	28.9
CC1(C)CC(=O)C(N=Nc2ccc(Br)cc2)=C(O)C1	-22.6	3.3	21.1	-3.1	-5.7	-4.8	/
Cc1noc(C)c1NC(=O)Nc1ccc2c(c1)CC(=O)N([C@H](C)CO)C[C@@H](C)[C@H](CN(C)CC1CCCCC1)O2	-7.8	-7.6	13.6	2.4	/	-8.1	/
CC(C)(C)n1nnnc1C(c1ccncc1)N(Cc1ccccc1)Cc1ccco1 (stereo not drawn)	41.5*	33.6	12.9	-2.0	15.8	30.6	-3.8
O=C(CCl)N1c2ccccc2OCC1c1ccccc1 (stereo not drawn)	27.7	46.4	-7.7	2.0	38.0	38.9	/
O=C(N/N=C/c1nn(-c2ccccc2)cc1-c1ccccc1)c1ccncc1	40.4*	27.8	26.6	-4.1	25.3	38.7	26.7
Cc1ccc(C(C)NC(=S)NCc2ccc(F)cc2)cc1C (stereo not drawn)	-43.0	10.8	25.0	-4.0	14.0	27.6	/
CCC(C)n1c(SCC(=O)Nc2cc(C(C)(C)C)nn2-c2ccccc2)nc2ccccc2c1=O (stereo not drawn)	40.7*	41.4	10.0	-1.0	41.6	29.6	25.0
CCCC(=O)N1CCN(c2nnc(-c3ccccc3)c3ccccc23)CC1	-33.5	-13.6	7.2	2.5	1.6	-29.7	/
SMILES	TIM10 inh	tim23-1 inh	NALP3 yeast inh	V-ATPase pH	NALP1 yeast inh	tim10-1 inh	TIM10 conf
CCN(CC)c1c([N+](=O)[O-])c(=O)n(C)c2ccccc12	0.0	19.7	22.2	-0.4	34.3	2.1	/
CC(C)CCOP(=O)(c1ccc(N(C)C)cc1)C(O)c1ccccc1F (stereo not drawn)	50.1*	28.8	5.7	4.7	19.1	32.4	41.4*
O=C(COC(=O)c1ccc(Cl)nc1)NCCc1ccc(F)cc1	6.8	13.1	4.9	-3.5	/	11.5	/
Cc1cc(C)c(S(=O)(=O)NCC2CCC(C(=O)NCCCN3CCC(C)CC3)CC2)c(C)c1 (stereo not drawn)	8.4	14.5	7.2	-0.3	9.9	18.0	/
COc1ccc(NC(=O)C2CCCCN2S(=O)(=O)c2ccccc2)cc1S(=O)(=O)N1CCOCC1 (stereo not drawn)	/	/	/	-0.8	/	/	/
Cc1ccc(S(=O)(=O)n2ccc3c2CCCC3=O)cc1	-2.1	11.0	18.0	-0.7	16.2	21.1	/
O=C(Nc1ncn[nH]1)c1cc([N+](=O)[O-])ccc1Cl	4.9	5.2	16.9	0.3	10.1	9.5	/
Cc1c(Cl)cccc1NC(=S)NCCC(c1ccccc1)c1ccccc1	49.7*	3.9	14.7	0.7	15.6	36.8	20.4
Cc1c(OCc2ccccc2)c(=O)ccn1Cc1ccccc1	3.3	8.3	11.8	0.9	0.5	6.6	/
COC(=O)c1ccc(COc2ccccc2/C=C(\C#N)C(=O)NC(C)C)cc1	26.1	21.4	9.5	-0.7	2.3	39.5	/
CCCCOc1c(Br)cc(/C=C2\N=C(C)OC2=O)cc1OCC	49.2*	46.7	-4.8	-1.4	-18.6	37.3	18.7
CN(c1ccccc1)C(c1ccc(F)cc1)c1nnnn1C1CCCC1 (stereo not drawn)	45.4*	37.2	-3.3	4.4	43.5	31.8	31.4*
COCCNC(=O)C/C(C)=N/NC(=O)C(=O)NC1CCCCC1	2.7	6.4	14.2	1.3	12.4	8.9	/
Cc1nc2oc3c(NCc4ccccc4)ncnc3c2c2c1COC(C)(C)C2	40.5*	40.0	-31.7	2.0	25.7	36.6	25.4
Cc1ccc2ccc(C3C(=O)c4ccccc4C3=O)nc2c1	61.3*	27.3	2.9	-0.3	/	12.5	66.5*
COC(=O)CC(NC(=S)NC(=O)c1ccccc1)c1ccc(Br)cc1 (stereo not drawn)	40.3*	34.0	9.7	9.8	3.3	25.6	36.9*
